Bioassay records as filed in PubChem BioAssay.
This is a sample that favours compounds with a hit; in the whole collection about 3.2% have one here.
MEKK2 WT-MEK5 = raises or lowers MEK5 binding to wildtype human MEKK2 PB1 domain. Q9Y2U5. bead flow cytometry, Alexa488-MEK5 binding to MEKK2 WT; actives lie on both sides. binding response (% of control), % at 10 µM. 290,000 tested, 1.1% active; in the data active = binding response below about 67% or above about 130%
NRP1-CendR mod = modulators of CendR peptide binding to human neuropilin-1 | AID 602438 | 360,000 tested, 0.85% active | O14786 | inhibition, % at 25 µM | FAM-RPARPAR peptide binding to NRP-1, fluorescence polarization;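 active = inhibition or corrected inhibition above about 18%, plus a signal ratio from 0.5 to 1.5, limit read from the data, passing the limit was not always enough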
Target sequence (O14786 whole entry, looked up): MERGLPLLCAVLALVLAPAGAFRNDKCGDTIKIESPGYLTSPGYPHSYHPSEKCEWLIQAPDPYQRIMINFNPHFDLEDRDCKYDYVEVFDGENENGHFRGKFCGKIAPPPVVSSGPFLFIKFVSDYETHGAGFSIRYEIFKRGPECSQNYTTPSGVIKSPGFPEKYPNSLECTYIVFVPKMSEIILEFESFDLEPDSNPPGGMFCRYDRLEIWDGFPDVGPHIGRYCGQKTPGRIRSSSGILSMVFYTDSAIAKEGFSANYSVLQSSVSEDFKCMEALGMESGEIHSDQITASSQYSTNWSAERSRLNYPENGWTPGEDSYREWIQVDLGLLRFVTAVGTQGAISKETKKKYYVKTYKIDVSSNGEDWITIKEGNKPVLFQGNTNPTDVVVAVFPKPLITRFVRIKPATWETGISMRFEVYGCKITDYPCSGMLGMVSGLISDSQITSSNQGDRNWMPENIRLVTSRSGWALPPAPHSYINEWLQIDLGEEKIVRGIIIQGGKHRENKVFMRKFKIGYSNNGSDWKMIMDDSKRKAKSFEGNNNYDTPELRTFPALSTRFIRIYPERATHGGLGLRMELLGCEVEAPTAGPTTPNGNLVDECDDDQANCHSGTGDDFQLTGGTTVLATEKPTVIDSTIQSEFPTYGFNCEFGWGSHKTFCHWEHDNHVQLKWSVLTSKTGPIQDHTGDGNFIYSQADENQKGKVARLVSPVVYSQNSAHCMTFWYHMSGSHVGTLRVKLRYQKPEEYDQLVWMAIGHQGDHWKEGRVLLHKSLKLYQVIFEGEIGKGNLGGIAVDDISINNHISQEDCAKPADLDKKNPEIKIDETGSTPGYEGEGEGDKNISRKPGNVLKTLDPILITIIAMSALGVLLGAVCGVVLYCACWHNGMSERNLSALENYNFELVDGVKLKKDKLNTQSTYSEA
MEKK2mut PB1 HTS = signal of MEK5 binding to mutant human MEKK2 PB1 domain. bead flow cytometry, Alexa488-MEK5 binding to MEKK2 mutant. percent response, % at 10 µM. 290,000 tested, 0.35% active; in the data active = percent response above about 24%, passing the limit was not always enough
MEKK3 PB1 HTS = raises or lowers MEK5 binding to the human MEKK3 PB1 domain | binding response (% of control), % at 10 µM | bead-based flow cytometry, Alexa488-MEK5 binding to MEKK3; actives lie on both sides; 0 = blocked by unlabeled MEK5, 100 = vehicle | 290,000 tested, 1.4% active | AID 1529;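 active = binding response more than 3 SD above or below the average of its plate-row segment, actives on both sides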;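 note: Alexa488 bead fluorescence after subtracting the streptavidin-only scavenger bead signal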
SKN-1 block = inhibitors of C. elegans SKN-1; C. elegans VP596 Pgst-4::GFP/RFP ratio, acrylamide-induced, 24 h; inhibition, % at 21.8 µM; 360,000 tested, 0.49% active; AID 624304;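 active = interference check ratio from 0.5 to 1.5 plus GFP to RFP signal ratio inhibition reaching or exceeding a fixed threshold, cut at about 30% in these data, passing the limit was not always enough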
MEKK2wt confirm = raises or lowers MEK5 binding to wildtype human MEKK2, retest; shares compounds with MEKK3 PB1 HTS; bead flow cytometry, Alexa488-MEK5 binding to MEKK2 WT; actives lie on both sides; binding response (% of control), % at 10 µM; 5,900 tested, 2.4% active; AID 1892; in the data active = binding response below about 16% or above about 210%; inactive = in between
MEKK2mut confirm = signal of MEK5 binding to mutant human MEKK2, retest; shares compounds with MEKK3 PB1 HTS; 5,900 tested, 2% active; percent response, % at 10 µM; bead flow cytometry, Alexa488-MEK5 binding to MEKK2 mutant; in the data active = percent response mostly above about 71%, no sharp cut-off; inactive = mostly below about 38%;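 note: higher means compound restores mutant binding toward wildtype level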
MEKK3 confirm = MEKK3-MEK5 PB1 inhibition, single concentration confirmation | shares compounds with MEKK3 PB1 HTS | bead flow cytometry, Alexa488-MEK5 binding to MEKK3; stronger effect = lower value | binding response (% of control), % at 10 µM | 5,900 tested, 1.8% active | AID 1894;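 active = binding response below 72% of control, or above a set upper limit, though filed actives all read lower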
Each line names hits and unclear results; the compound was inactive in the other large screens (follow-up assays come after a bar, where shown); ! = not active in a repeat; [ ] = another dose, or the depositor's remark.

Cc1cc(N/N=C/c2ccccc2)nc(NCc2ccccc2)n1	MEKK2 WT-MEK5 175 | MEKK2wt confirm inactive | MEKK2mut confirm inactive | MEKK3 confirm inactive
CCC(Oc1ccc(C)cc1)C(=O)Nc1ccccc1C(=O)N1CCOCC1 (stereo not drawn)	none
CCCCn1c(N)c(N(CC(C)C)C(=O)C2CC(=O)N(Cc3ccccc3)C2)c(=O)[nH]c1=O (stereo not drawn)	none (no result: MEKK2 WT-MEK5, MEKK2mut PB1 HTS, MEKK3 PB1 HTS)
Cc1cc2[nH]c3c(c[n+](C)c4ccccc34)c2cc1C	MEKK2 WT-MEK5 144 | MEKK2wt confirm inactive | MEKK2mut confirm 73 | MEKK3 confirm inactive
Cc1ccc(-c2nc3ccccc3c(=O)n2NC(=O)c2cccs2)cc1	MEKK3 PB1 HTS 129.0 | MEKK2wt confirm inactive | MEKK2mut confirm inactive | MEKK3 confirm inactive
CCNC(=S)N1CCn2cccc2C1c1ccc(F)cc1 (stereo not drawn)	none
Cc1ccc(F)cc1C(=O)N1CCCCC1c1cc(C(=O)Nc2cccc(C#N)c2)no1 (stereo not drawn)	none (no result: MEKK2 WT-MEK5, MEKK2mut PB1 HTS, MEKK3 PB1 HTS)
Cn1c(=O)oc2cc(S(=O)(=O)Nc3cccc(C(=O)O)c3)ccc21	none
CCOC(=O)c1c(C)[nH]c(C(=O)OCc2ccccc2)c1C	none
Cc1ccc(NC(=O)/C(C#N)=C/c2ccc(C)s2)c(C)c1	MEKK2 WT-MEK5 39[inhibitor] | MEKK2wt confirm inactive | MEKK2mut confirm inactive | MEKK3 confirm inactive
CCc1nc(N2CCN(C(=O)CCl)CC2)c2c3c(sc2n1)CC(C)CC3 (stereo not drawn)	MEKK2 WT-MEK5 153, MEKK2mut PB1 HTS 39 | MEKK2wt confirm inactive | MEKK2mut confirm inactive | MEKK3 confirm inactive
O=C1CCN(Cc2ccccc2)C(=S)N1	none (no result: MEKK2 WT-MEK5, MEKK2mut PB1 HTS, MEKK3 PB1 HTS)
Cc1ccc(NC(=O)COc2ccccc2CNC(C)(C)CC(C)(C)C)cc1	MEKK2 WT-MEK5 141 | MEKK2wt confirm inactive | MEKK2mut confirm inactive | MEKK3 confirm inactive
O=C(Nc1cccc(F)c1)C1CCN(C(=O)c2ccc(Cl)cc2)CC1	MEKK3 PB1 HTS 145 | MEKK2wt confirm inactive | MEKK2mut confirm inactive | MEKK3 confirm inactive
CC1(C)Cc2c(C#N)c(N)sc(=S)c2CS1	MEKK2 WT-MEK5 56[inhibitor] | MEKK2wt confirm inactive | MEKK2mut confirm inactive | MEKK3 confirm inactive
Cc1ccc(Nc2nc(CSc3nnc(-c4ccc(F)cc4)n3C)cs2)cc1	MEKK2 WT-MEK5 3.0[inhibitor], MEKK3 PB1 HTS 1.0[inhibitor] | MEKK2wt confirm inactive | MEKK2mut confirm inactive | MEKK3 confirm inactive
CCN(CC)c1ccc(/C=C/c2nc3ccccc3s2)cc1	none (no result: NRP1-CendR mod, SKN-1 block)
O=C(Cc1cccc2ccccc12)Nc1ccc(OC(F)F)c(Cl)c1	none
O=C1CCCC2=C1C(c1ccc(Cl)cc1)n1c(s/c(=C\c3ccc4ccncc4c3)c1=O)=N2 (stereo not drawn)	MEKK3 PB1 HTS 141 | MEKK2wt confirm inactive | MEKK2mut confirm inactive | MEKK3 confirm inactive
CCCN1CCN(CCCNC(=O)CCn2nc(-c3ccccc3)ccc2=O)CC1	none
COc1cc(C2SCC(=O)N2Cc2ccccc2)cc(OC)c1OC (stereo not drawn)	none
CCCC1Cc2c(sc(NC(=S)NC(=O)c3ccccc3)c2C#N)CO1 (stereo not drawn)	MEKK3 PB1 HTS 134 (no result: NRP1-CendR mod, SKN-1 block) | MEKK2wt confirm inactive | MEKK2mut confirm inactive | MEKK3 confirm inactive
CNC(=S)N1CCn2cccc2C1c1cc(OC)c(OC)c(OC)c1 (stereo not drawn)	MEKK3 PB1 HTS 57[inhibitor] | MEKK2wt confirm inactive | MEKK2mut confirm inactive | MEKK3 confirm inactive
CCN(CC)c1ccc(/C=C(\C#N)C(=O)c2ccc(Br)cc2)cc1	MEKK2 WT-MEK5 148, MEKK2mut PB1 HTS 153 | MEKK2wt confirm inactive | MEKK2mut confirm inactive | MEKK3 confirm inactive
COc1ccc(-c2ccc3c(c2)O[C@H](CN(C)C(=O)Nc2ccccc2F)[C@@H](C)CN([C@H](C)CO)S3(=O)=O)cc1	none (no result: MEKK2 WT-MEK5, MEKK2mut PB1 HTS, MEKK3 PB1 HTS)
CS(=O)(=O)N1N=C(c2ccc3nccnc3c2)CC1c1ccccc1 (stereo not drawn)	none
Cc1ccc(C)c(Oc2ccc(S(=O)(=O)N3CCN(C)CC3)cn2)c1	none (no result: MEKK2 WT-MEK5, MEKK2mut PB1 HTS, MEKK3 PB1 HTS)
Cn1c(Cc2ccccc2)nnc1SCC(=O)Nc1ccccc1	none
COc1ccccc1C(=O)NCCC(=O)Nc1cccnc1	MEKK3 PB1 HTS 73.0[inhibitor] | MEKK2wt confirm inactive | MEKK2mut confirm inactive | MEKK3 confirm inactive
CC(=O)Nc1cccc(C(=O)Oc2cccc(C)c2)c1O	MEKK2 WT-MEK5 16[inhibitor], MEKK3 PB1 HTS 9.0[inhibitor] | MEKK2wt confirm inactive | MEKK2mut confirm inactive | MEKK3 confirm inactive
COc1ccccc1NC(=O)c1ccc(NC(=O)COC(=O)C(C)C)cc1	none
Cc1[nH]c2ccccc2c1C(Nc1nccs1)c1ccncc1 (stereo not drawn)	MEKK3 PB1 HTS 138 | MEKK2wt confirm inactive | MEKK2mut confirm inactive | MEKK3 confirm inactive
Clc1ccc(-c2csc(N/N=C\c3cccnc3)n2)cc1	none
COC(=O)C[C@H]1C[C@H]2c3cc(NC(=O)NC4CCCC4)ccc3O[C@H]2[C@@H](CO)O1	none (no result: MEKK2 WT-MEK5, MEKK2mut PB1 HTS, MEKK3 PB1 HTS)
O=C(O)c1cccc(N/N=C/C2=C(Cl)c3cc(Cl)ccc3SC2)c1	MEKK2 WT-MEK5 10.0[inhibitor], MEKK3 PB1 HTS 28.0[inhibitor] | MEKK2wt confirm inactive | MEKK2mut confirm inactive | MEKK3 confirm inactive
CCN(CC)CCNC(=O)c1ccc(NC(=O)c2cn(-c3ccccc3)nc2-c2cccs2)cc1	MEKK2 WT-MEK5 212 | MEKK2wt confirm 212 | MEKK2mut confirm inactive | MEKK3 confirm inactive
CCC(C)NC(=O)Cc1c(C)c2cc3c(cc2oc1=O)OC(C)(C)CC3 (stereo not drawn)	none
O=C(/C=C/c1cn(CC(O)CN2CCCCC2)c2ccccc12)c1ccccc1 (stereo not drawn)	MEKK2 WT-MEK5 141 | MEKK2wt confirm inactive | MEKK2mut confirm inactive | MEKK3 confirm inactive
COc1ccc(CNC(=O)CN(Cc2ccc(F)cc2)C(=O)c2csnn2)cc1	MEKK3 PB1 HTS 148 | MEKK2wt confirm inactive | MEKK2mut confirm inactive | MEKK3 confirm inactive
Cc1cccc(C)c1NC(=O)C(c1ccccc1)N1CCN(C/C=C/c2ccccc2)CC1 (stereo not drawn)	none (no result: MEKK2 WT-MEK5, MEKK2mut PB1 HTS, MEKK3 PB1 HTS)
Cc1cccc(NC(=O)c2cc(Cl)ccc2[N+](=O)[O-])c1	MEKK3 PB1 HTS 147 | MEKK2wt confirm inactive | MEKK2mut confirm inactive | MEKK3 confirm inactive
COc1cc(OC)cc(C2=Cc3ccc(OC)cc3C(CC(C)=O)N2c2ccc(C#CCCO)cc2)c1 (stereo not drawn)	none (no result: MEKK2 WT-MEK5, MEKK2mut PB1 HTS, MEKK3 PB1 HTS)
O=[N+]([O-])c1cc(Cc2ccccc2)cc(C=Nc2ccc(N3CCOCC3)cc2)c1O	MEKK3 PB1 HTS 146 | MEKK2wt confirm inactive | MEKK2mut confirm inactive | MEKK3 confirm inactive
CCOc1ccc(/C=N/NC(=O)C2(O)c3ccccc3-c3ccccc32)cc1	none
